# An excerpt weighted towards active compounds, which were near 2.1% of everything screened.
# TPT1 inhibitor: Candida albicans TPT1 enzyme inhibitors, primary screen, biochemical, fluorescence polarization; inhibition, % at 5 µM; hit rate 0.81% among 300,000; recombinant caTPT1, FP RNA substrate dephosphorylation; tRNA 2'-phosphotransferase TPT1 (Candida albicans SC5314);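 active = inhibition above the mean of all tested compounds plus 3 SD, set per screening campaign, cut at about 24% in these data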;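 also: plate controls were DMSO alone for no effect and ferristatin control at 100 nM for full effect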
# Rpn11 inh: Rpn11 (PSMD14) deubiquitinase inhibitors, primary screen, biochemical, fluorescence polarization, uHTS. human 26S proteasome, Ub4-pepOG fluorescence polarization; 20S core pre-blocked with epoxomicin. 26S proteasome non-ATPase regulatory subunit 14 (Homo sapiens), O00487. inhibition, % at 20 µM. hit rate 0.59% among 360,000;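 active = inhibition at 20 µM, scaled to each plate's controls, above about 33%, limit read from the data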
# Target sequence (O00487 whole entry, looked up): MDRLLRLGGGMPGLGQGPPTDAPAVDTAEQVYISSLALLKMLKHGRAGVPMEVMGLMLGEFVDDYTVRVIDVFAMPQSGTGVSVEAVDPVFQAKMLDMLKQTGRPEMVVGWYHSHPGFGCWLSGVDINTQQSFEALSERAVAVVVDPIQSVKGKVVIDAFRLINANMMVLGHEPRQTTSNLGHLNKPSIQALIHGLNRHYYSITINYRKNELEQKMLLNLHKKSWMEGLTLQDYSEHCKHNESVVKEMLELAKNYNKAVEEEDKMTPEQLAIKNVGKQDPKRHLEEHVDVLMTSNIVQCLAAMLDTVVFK
# Myeloid diff 2: induction of myeloid progenitor differentiation, primary screen, cell-based, flow cytometry, MLPCN library. ER-HoxA9 myeloid progenitors, lysozyme-GFP differentiation. calls only at 10 µM. hit rate 1% among 360,000. AID 624256, 2012;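 active = normalized GFP-positive differentiation at or above the plate's own cutoff, the solvent-only control mean plus 3 SD; inconclusive = no clear call, values can overlap the other calls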;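 also: cells exposed to compound for four days before flow analysis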
# HNF4A DNA FP: change in binding of human HNF4A to DNA, primary screen, biochemical, fluorescence polarization, FITC-DNA. Hepatocyte nuclear factor 4-alpha (Homo sapiens), P41235. 1 h. activity change, % at 10 µM. hit rate 0.3% among 360,000. AID 1224865, 2016; in the data active = activity change above about 30%, passing the limit was not always enough
# TPT1 inh confirm: Candida albicans TPT1 inhibitors, confirmation, biochemical, fluorescence polarization, triplicate; shares compounds with TPT1 inhibitor; inhibition, % at 5 µM; recombinant caTPT1, RNase T1 coupled; hit rate 74% among 2,400;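 active = inhibition above the primary screen limit, the mean inhibition of all tested compounds plus 3 SD, cut at about 25% in these data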
# RNase T1 counter: RNase T1 inhibitors, counter-screen for TPT1 inhibitor project, biochemical, fluorescence polarization; shares compounds with TPT1 inhibitor; RNase T1 cleavage, 1536-well; inhibition, % at 5 µM; hit rate 83% among 2,400;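 active = inhibition above the solvent-only control well mean plus 3 SD, limit set per screening run, cut at about 23% in these data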;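 also: plate controls were DMSO wells with enzyme for no effect and wells without RNase T1 for full effect; inhibitors block cleavage so intact labeled substrate keeps polarization high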
# Target sequence (P00651 whole entry, looked up): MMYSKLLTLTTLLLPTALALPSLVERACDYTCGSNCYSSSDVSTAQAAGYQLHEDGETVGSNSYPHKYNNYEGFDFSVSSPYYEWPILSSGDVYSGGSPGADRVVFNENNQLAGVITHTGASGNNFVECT
# * marks the source's active call; other numbers are inactive results; i = inactive; ? = inconclusive; . = no result shown; + = active, no number.
SMILES,TPT1 inhibitor,Rpn11 inh,Myeloid diff 2,HNF4A DNA FP,TPT1 inh confirm,RNase T1 counter
Cc1ccc(C(=O)N(CCC2=CCCCC2)c2c(N)n(Cc3ccccc3)c(=O)[nH]c2=O)o1,-1,-5,i,1,.,.
CCn1c2ccccc2c2cc(NC(=O)c3coc(=O)c(Br)c3)ccc21,9,-36,i,-46,.,.
Cc1ccc(C(=O)C[n+]2ccc3ccccc3c2)cc1,1,0,i,-2,.,.
CCCN1CCC2(CC1)C(C#N)=C(N)Oc1c2sc2nc(C)cc(C)c12,24*,6,i,1,19,27*
Cn1c(-c2ccc(C=O)s2)nc2c3ccccc3c3ccccc3c21,34*,-14,i,-40,52*,63*
COC(=O)/N=C/c1c(NCc2ccccc2)nc2c(C)cccn2c1=O,-1,-9,i,-1,.,.
CCOC(=O)c1ccccc1NC(=O)Cn1cnc2c(cnn2-c2ccc(F)cc2)c1=O,.,-4,.,-2,.,.
Cc1cccc(N2CCN(C(=O)c3cc4c(=O)n(C)c5ccccc5c4n3C)CC2)c1C,-2,3,+,-5,.,.
Cc1ccccc1C(C)NS(=O)(=O)c1ccc2c(c1)OCCO2 (configuration not stated),.,0,i,3,.,.
COC(=O)Cn1c(=O)c2c(n(Cc3ccccc3)c1=O)N/C(=C/c1ccc(Br)cc1)C2=O,43*,.,i,14,32*,47*
Cc1ccc(N(CC(=O)NCc2ccc(F)cc2)S(=O)(=O)c2c(C)n[nH]c2C)cc1,2,-1,i,3,.,.
COc1cc(N2CCCC2)c(OC)cc1/C=C(/C#N)c1ccc(F)cc1,143*,.,.,82,132*,134*
COc1ccc(CCNC(=O)CCC2COc3ccccc3O2)cc1OC (configuration not stated),4,-3,i,5,.,.
O=C(Nc1ccccc1)c1ccc(NCCc2ccccc2)c([N+](=O)[O-])c1,45*,.,i,152,105*,115*
COc1ccccc1NC(=O)Nc1nc(C(N)Cc2ccc(C(F)(F)F)cc2)cs1 (configuration not stated),.,6,i,4,.,.
Cc1cccc(NC(=O)c2ccc(Cl)c(S(=O)(=O)N3CCc4ccccc43)c2)n1,.,9,i,-2,.,.
COc1cccc(N=C2NC(=O)/C(=C/c3cc([N+](=O)[O-])ccc3O)S2)c1,51*,.,i,76*,64*,70*
CCN(CC)c1ccc2cc(C(=O)NNC(=O)c3ccc(S(=O)(=O)N4CCCCC4)cc3)c(=O)oc2c1,49*,.,i,14,77*,86*
CC(OC(=O)/C(C#N)=C/c1ccc(N(C)C)cc1)C(=O)N(C)c1ccccc1 (configuration not stated),121*,.,i,107*,130*,132*
Cc1ccc(CN(C)C(=O)CN2C(=O)NC(c3ccccc3)(c3ccccc3)C2=O)c(C)c1,.,10,i,0,.,.
CC(=O)N1CCN(S(=O)(=O)c2cccc(C(=O)OCC(=O)NCc3ccccc3Cl)c2)CC1,.,2,i,-1,.,.
CCN(CC)CCN(C(=O)C1=COCCO1)c1nc2cc3c(cc2s1)OCO3,5,-1,i,1,.,.
O=C(Nc1ccccc1)Nc1ccc(F)cc1F,1,-8,i,-3,.,.
O=C(O)c1ccc(N/N=C/c2cc3cc4c(cc3nc2Cl)OCCO4)cc1,27*,21,i,5,38*,48*
O=C(N/N=C/c1ccc([N+](=O)[O-])o1)C(=O)Nc1ccc(C(=O)O)cc1,-3,-5,i,-2,.,.
SMILES,TPT1 inhibitor,Rpn11 inh,Myeloid diff 2,HNF4A DNA FP,TPT1 inh confirm,RNase T1 counter
Cc1c(=O)n(OCc2ccccn2)c2ccccc2[n+]1[O-],-2,2,i,0,.,.
Cc1ccc(S(=O)(=O)NC(Cc2ccccc2)C(=O)O)cc1C (configuration not stated),-2,0,i,2,.,.
COc1ccc(OC)c(/C=C2\Oc3cc(OCC(=O)N4CCC(C(=O)O)CC4)ccc3C2=O)c1,29*,15,i,3,48*,57*
CCCC(CCC)C(=O)NCCN1CCOCC1,-4,5,i,0,.,.
CC(C)N1CCc2c(sc(NC(=S)NC(=O)c3ccccc3)c2C#N)C1,94*,.,+,44*,81*,86*
CC(=O)/C(=N/Nc1ccccc1Cl)Sc1nnc(C(O)c2ccccc2)n1-c1ccccc1 (configuration not stated),48*,-8,i,0,6,6
COc1ccc(C2C(C#N)=C(N)SC(N)=C2C#N)cc1OC,103*,.,+,116,71*,81*
O=C(NCC(c1cccs1)N1CCc2ccccc21)c1ccccc1 (configuration not stated),0,-1,+,-3,.,.
O=C(NCCCN1CCOCC1)C(=O)NCCc1ccccc1,-1,-5,i,-2,.,.
CCOc1ccc(OCCSc2nc(C)cc(=O)[nH]2)cc1,-4,-6,i,-3,.,.
COCCNc1ncnc2c1ncn2[C@H]1CN(Cc2ccc(-c3ccccc3)cc2)C[C@@H](CO)O1,.,6,i,0,.,.
CC(C)N1CCc2c(sc(NC(=O)c3ccc(S(=O)(=O)N4CCOCC4)cc3)c2C#N)C1,127*,.,+,98,156*,147*
Cc1ccc(Cc2c(-c3cccc(Br)c3)nc3ccc(Br)cn23)cc1,.,26,i,15,.,.
COC(=O)C[C@@H]1C=C[C@H](NC(=O)Cc2ccccn2)[C@@H](CO)O1,.,.,i,-3,.,.
Cc1ccc(C(=O)/C=C/c2cn(CC(O)CN3CCOCC3)c3ccccc23)cc1 (configuration not stated),47*,.,i,25,46*,57*
NC(c1ccccc1)c1csc(Nc2ccc(S(N)(=O)=O)cc2)n1 (configuration not stated),.,4,i,-1,.,.
C=CCn1c(C(CC(C)C)CC(C)O)n[nH]c1=S (configuration not stated),43*,5,i,-1,2,4
CCCc1nnc(NC(=O)Nc2ccc(OC)cc2)s1,2,2,i,-1,.,.
C#CCOCCOCCOCCNc1nc(N2CCN(C(=O)CCCCCCCCCCNC(=O)Cn3cc(CCCCCN)nn3)CC2)nc(N2CCN(C(=O)CCCCCCCCCCNC(=O)[C@@H](CCC(=O)O)n3cc(CCCCCN)nn3)CC2)n1,-5,-1,i,5,.,.
O=C1/C(=C\c2c(NCCOCCO)nc3ccccn3c2=O)SC(=S)N1Cc1ccco1,86*,.,i,103,86*,87*
C=CCN1C=CC(=CC=C(C#N)C#N)C=C1,137*,.,i,119,158*,155*
O=C(Nc1nc2ccc(F)cc2s1)C1=COCCO1,1,7,i,-2,.,.

# High-throughput results from PubChem.
